Assay results from PubChem BioAssay (NCI).
Compounds without any hit were thinned out: in the full panel of roughly 79,000, 15% have a hit. Values without a mark were called inactive. The source made the active and inactive calls. Rule as the data show it: active = growth inhibition above about 70%; inactive = the rest. Where a SMILES comes first, the peptide text is derived from it. [ ]: non-standard residue; d: D form. The star is where a group is joined. ONb = O=[N+]([O-])c1ccc(CO*)cc1; AllylGly = C=CC[CH](N)C(=O)O; Boc = CC(C)(C)OC(=O)*

What was measured:
[1] = NCI Yeast Anticancer Drug Screen. Data for the rad50 strain (AID 155);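 also: 0% = growth of vehicle-only cultures of the same strain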; conditions: S. cerevisiae rad50 strain growth inhibition; at 50.0 µM; stronger effect = higher value
Summary of the method: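 Compounds were tested on a yeast strain with an engineered DNA damage repair alteration; the reported value is growth inhibition normalised to vehicle treatment.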

[2] = NCI Yeast Anticancer Drug Screen. Data for the mec2-1 strain (AID 157); conditions: S. cerevisiae mec2-1 strain, at 50.0 µM, stronger effect = higher value
Summary of the method: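 Growth inhibition is read against vehicle-treated controls after compound exposure of the mec2-1 yeast strain, which is defective in DNA damage repair or cell cycle control.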

[3] = NCI Yeast Anticancer Drug Screen. Data for the sgs1 mgt1 strain (AID 161);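 also: 0% = growth of cultures given vehicle only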; conditions: S. cerevisiae sgs1 mgt1 strain, at 50.0 µM, stronger effect = higher value
Summary of the method: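 Growth of a repair-deficient yeast mutant was monitored after compound treatment and expressed as inhibition relative to vehicle-treated cultures.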

[4] = NCI Yeast Anticancer Drug Screen. Data for the cln2 rad14 strain (AID 165);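 also: 0% = growth equal to vehicle treated cultures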; conditions: S. cerevisiae cln2 rad14 strain, at 50.0 µM, stronger effect = higher value
Summary of the method: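 Growth inhibition, relative to vehicle-treated controls, is the read-out. The test organism is a yeast strain with defined genetic alterations, cln2 rad14.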

[5] = NCI Yeast Anticancer Drug Screen. Data for the bub3 strain (AID 167); conditions: S. cerevisiae bub3 mutant strain, at 50.0 µM, stronger effect = higher value
Summary of the method: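 Growth of a checkpoint-deficient yeast mutant is measured after compound exposure. Values represent inhibition relative to vehicle.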

[6] = NCI Yeast Anticancer Drug Screen. Data for the mlh1 rad18 strain (AID 175); conditions: S. cerevisiae mlh1 rad18 strain growth inhibition; at 50.0 µM; stronger effect = higher value
Summary of the method: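 Cells of a genetically altered yeast strain, deficient in DNA damage repair, were treated with compound. Their growth was then compared with that of vehicle-treated cultures to give inhibition.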

Compound: COc1ccc(N=Cc2c(O)c(O)c(C(C)C)c3cc(C)c(-c4c(C)cc5c(C(C)C)c(O)c(O)c(C=Nc6ccc(OC)cc6)c5c4O)c(O)c23)cc1
- growth inhibition [1]: 2.2%
- growth inhibition [2]: 1.75%
- growth inhibition [3]: -12.2%
- growth inhibition [4]: -18.4%
- growth inhibition [5]: -5.75%
- growth inhibition [6]: -6.2%

Compound: Cc1cc(=O)[nH]c2ccc(Cc3ccc(Cl)cc3)cc12
- growth inhibition [1]: 12.8%
- growth inhibition [2]: 1.75%
- growth inhibition [3]: 4.9%
- growth inhibition [4]: 7.6%
- growth inhibition [5]: 3.1%
- growth inhibition [6]: 1.65%

Compound: C=CCNC(=S)N(C)Cc1ccccc1Cl
- growth inhibition [1]: -7.2%
- growth inhibition [2]: 35.5%
- growth inhibition [3]: 34.8%
- growth inhibition [4]: -25.9%
- growth inhibition [5]: 36.4%
- growth inhibition [6]: 33.6%

Compound: Cc1cc(C)n2c(-c3ccccc3)nnc2c1
- growth inhibition [1]: 19.1%
- growth inhibition [2]: -7.2%
- growth inhibition [3]: -20.2%
- growth inhibition [4]: -7.05%
- growth inhibition [5]: 8.05%
- growth inhibition [6]: -8.85%

Compound: CCCCCCCCN(CCCCCCCC)CC(O)c1cc(-c2ccccc2)nc2c(-c3ccccc3)cccc12 (stereo not given)
- growth inhibition [1]: 46.8%
- growth inhibition [2]: 32.5%
- growth inhibition [3]: 49.2%
- growth inhibition [4]: 51.1%
- growth inhibition [5]: 26.1%
- growth inhibition [6]: 48.5%

Compound: CC(=O)N1CCOCC1
- growth inhibition [1]: 23.1%
- growth inhibition [2]: 1.55%
- growth inhibition [3]: 11.1%
- growth inhibition [4]: -28.6%
- growth inhibition [5]: -1.8%
- growth inhibition [6]: 21.1%

Compound: Cc1cc(C)c(CCl)c(C)c1CCl
- growth inhibition [1]: 0.9%
- growth inhibition [2]: 2%
- growth inhibition [3]: -9.1%
- growth inhibition [4]: -57.5%
- growth inhibition [5]: 5.75%
- growth inhibition [6]: 10.2%

Compound: O=C(N=Nc1c(O)[nH]c2c(Cl)cc(Cl)cc12)C(=O)Nc1cccc(C(F)(F)F)c1
- growth inhibition [1]: -8.85%
- growth inhibition [2]: -14%
- growth inhibition [3]: -24.6%
- growth inhibition [4]: 13.8%
- growth inhibition [5]: -23.8%
- growth inhibition [6]: -14%

Compound: CC(C)(C)C(=O)Nc1ccccc1
- growth inhibition [1]: 37.7%
- growth inhibition [2]: 17%
- growth inhibition [3]: 0.2%
- growth inhibition [4]: 1.55%
- growth inhibition [5]: -12.4%
- growth inhibition [6]: 23%

Compound: O=C(CN1CCOCC1)CC(O)(C(F)(F)F)C(F)(F)F
- growth inhibition [1]: 0.35%
- growth inhibition [2]: 2.05%
- growth inhibition [3]: -1.65%
- growth inhibition [4]: 7.1%
- growth inhibition [5]: 1.85%
- growth inhibition [6]: 72.7% (active)

Compound: CCOc1nc(SCC)nc2c1cnn2-c1ccccc1
- growth inhibition [1]: -8.45%
- growth inhibition [2]: -26.4%
- growth inhibition [3]: -9.9%
- growth inhibition [4]: -15.8%
- growth inhibition [5]: -1.2%
- growth inhibition [6]: -19.5%

Compound: Nc1nc(Br)nc2ncn(C3CC(O)C(CO)O3)c12 (stereo not given)
- growth inhibition [1]: 20.1%
- growth inhibition [2]: 3.8%
- growth inhibition [3]: 18.3%
- growth inhibition [4]: -2.25%
- growth inhibition [5]: -0.85%
- growth inhibition [6]: -4.9%

Compound: C=CCC(NC(=O)OC(C)(C)C)C(=O)NC(CCC(=O)OCc1ccc([N+](=O)[O-])cc1)C(N)=O (stereo not given) (Boc-[AllylGly]-Glu(ONb)-NH2; configuration not given here)
- growth inhibition [1]: -7.75%
- growth inhibition [2]: -36.7%
- growth inhibition [3]: -20.1%
- growth inhibition [4]: 9.25%
- growth inhibition [5]: -2.35%
- growth inhibition [6]: -9.2%

Compound: O=C(C(=O)c1cccc(Cl)c1)c1ccccc1
- growth inhibition [1]: 21.4%
- growth inhibition [2]: 24.6%
- growth inhibition [3]: 5%
- growth inhibition [4]: 2.85%
- growth inhibition [5]: -15.2%
- growth inhibition [6]: -5.45%

Compound: O=C1CSC(c2cccc(F)c2)N1CCN1C(=O)CSC1c1cccc(F)c1 (stereo not given)
- growth inhibition [1]: 27.7%
- growth inhibition [2]: 16.7%
- growth inhibition [3]: 9.65%
- growth inhibition [4]: 20.6%
- growth inhibition [5]: 2.4%
- growth inhibition [6]: -7.5%

Compound: N#Cc1ccc(NC(=O)C(CC(=O)OCc2ccccc2)NC(=O)OCc2ccccc2)cc1 (stereo not given)
- growth inhibition [1]: -2.75%
- growth inhibition [2]: 4.65%
- growth inhibition [3]: 3.85%
- growth inhibition [4]: 7.3%
- growth inhibition [5]: 50.8%
- growth inhibition [6]: -8.05%

Compound: COc1cc(/C=C2\SC(=S)N(/C=C(/C#N)C(=O)c3ccc4ccccc4c3)C2=O)cc(OC)c1OC
- growth inhibition [1]: 21.3%
- growth inhibition [2]: 11.8%
- growth inhibition [3]: 53.4%
- growth inhibition [4]: 3.45%
- growth inhibition [5]: 27.2%
- growth inhibition [6]: 31.4%

Compound: CN(C)CCC(N)(P(=O)([O-])[O-])P(=O)([O-])[O-].N.N.[Pt+2]
- growth inhibition [1]: -24.5%
- growth inhibition [2]: 2.2%
- growth inhibition [3]: 3.15%
- growth inhibition [4]: 12.9%
- growth inhibition [5]: 12.3%
- growth inhibition [6]: 3.95%

Compound: CC(=O)Nc1ccc(C2CC(c3ccc([N+](=O)[O-])cc3)=Nc3ccccc3S2)cc1 (stereo not given)
- growth inhibition [1]: 32.8%
- growth inhibition [2]: 24.6%
- growth inhibition [3]: 34.1%
- growth inhibition [4]: 17.6%
- growth inhibition [5]: 13.9%
- growth inhibition [6]: 49.9%

Compound: CCOC(=O)C1C(=S)NC(=O)C1C#N (stereo not given)
- growth inhibition [1]: 0.3%
- growth inhibition [2]: -0.05%
- growth inhibition [3]: 1.35%
- growth inhibition [4]: 0.75%
- growth inhibition [5]: 11.3%
- growth inhibition [6]: -4.7%
